High-throughput results deposited in PubChem by several laboratories.
Measles CPE: protection of cells from measles virus | Measles virus-infected cells, CPE protection, absorbance | protection (pct of control), % at 4 µM | actives 1.5% (n = 140,000) | AID 841; in the data active = protection mostly above about 24%, no sharp cut-off; inactive = mostly below about 26%
CYP2C19 activ: increases human CYP2C19 enzyme activity; P33261; recombinant CYP2C19, luciferin-H EGE luminescence; hits give high values; 0 = fully inhibited enzyme, 1 = untreated enzyme; activation factor at 5 µM; 96,000 tested, under 10 active;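 active = activation factor of at least 2 at 5 µM in the primary screen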;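 also: 0 = wells with 2.5 mM tranylcypromine and 1 = vehicle-only wells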
Target sequence (P33261 whole entry, looked up): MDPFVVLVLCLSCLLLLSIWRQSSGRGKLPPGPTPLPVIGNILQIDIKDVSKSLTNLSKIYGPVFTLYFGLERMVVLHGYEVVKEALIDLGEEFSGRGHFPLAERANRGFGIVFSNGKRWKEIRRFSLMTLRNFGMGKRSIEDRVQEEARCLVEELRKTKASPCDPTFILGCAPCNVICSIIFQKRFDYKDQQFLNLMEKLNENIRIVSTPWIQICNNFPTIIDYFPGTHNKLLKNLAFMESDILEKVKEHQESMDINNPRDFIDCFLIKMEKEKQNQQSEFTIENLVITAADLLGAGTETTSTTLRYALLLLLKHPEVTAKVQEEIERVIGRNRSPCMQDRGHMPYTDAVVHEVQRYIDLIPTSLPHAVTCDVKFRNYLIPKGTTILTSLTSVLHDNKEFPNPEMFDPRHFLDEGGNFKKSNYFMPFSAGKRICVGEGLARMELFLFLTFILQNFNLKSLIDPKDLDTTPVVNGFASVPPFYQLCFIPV
CYP2C19 inh: inhibitors of human CYP2C19; actives 21% (n = 96,000); inhibition, % at 5 µM; CYP2C19 Supersomes, luciferin-H EGE luminescence, 30 min; P33261;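 active = CYP2C19 inhibition above a set limit at 5 µM in the primary screen, cut at about 50% in these data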;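 also: plate controls were negative control wells for no effect and 2.5 mM tranylcypromine positive control for full effect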
CYP2C9 activ: CYP2C9 (human) activation; activation factor at 5 µM; P11712; actives 1.4% (n = 96,000); recombinant CYP2C9, luciferin-H conversion, luminescence; hits give high values; factor 1 = untreated enzyme, 0 = blocked;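 active = activation factor of 2 or more for CYP2C9 at a 5 µM dose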;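 also: 0 = sulfaphenazole-blocked wells and 1 = vehicle-only wells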
CYP2C9 inhib: inhibitors of human CYP2C9; actives 20% (n = 96,000); inhibition, % at 5 µM; AID 777; CYP2C9 Supersomes, luciferin-H conversion, luminescence;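 active = blocking of liver enzyme CYP2C9 beyond about 50% at 5 µM, limit read from the data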
Numbers without * were called inactive; x = no result given. Sampled rows, rich in hits. Any-hit rate of the full collection: about 22%.

SMILES	Measles CPE	CYP2C19 activ	CYP2C19 inh	CYP2C9 activ	CYP2C9 inhib
C=CCn1c(SCc2nc3ccccc3c(=O)[nH]2)nnc1-c1cc2cc(Cl)ccc2o1	2	0.6	45	0.3	68*
CCOc1ccc(NC(=O)CCCOc2cc(=O)n(C)c3ccccc23)cc1	11	0.7	26	0.3	71*
COC(=O)c1ccc2[nH]c(C)c(CN3CCCC3)c(=O)c2c1	48*	1	2	1.1	-12
CC(CCc1ccccc1)NC(=O)CN1CCN(Cc2ccc(Cl)cc2)C1=O (stereo not drawn)	5	0.3	71*	0.4	56*
O=C(CSc1nc2cc(Cl)ccc2s1)N1CCCc2ccccc21	10	0.6	44	0.4	62*
COc1ccc(NC(=O)c2c(Cl)n(C)c3ccccc23)cc1	5	0.9	13	2.3*	-126
CC(C)CC(OC(=O)c1ccco1)C(=O)NCC1CCCO1 (stereo not drawn)	12	1	5	0.7	26
CON(C)c1nc(OCCNC(=O)COc2ccc(Cl)cc2C)nc(N(C)C)n1	3	0.6	36	0.5	51*
CC(C)C(NS(=O)(=O)c1cccc2nsnc12)C(=O)NCc1ccc2c(c1)OCO2 (stereo not drawn)	1	0.6	44	0.4	59*
N#Cc1sc2nc(-c3cccs3)cc(-c3ccc(Cl)cc3)c2c1N	4	0.8	19	0.8	17
CN(C(=O)c1ccncc1)c1nnc(-c2ccncc2)s1	13	0	96*	0.1	94*
COc1ccc(S(=O)(=O)n2ccnc2)c2cccnc12	2	0.4	56*	0.5	53*
Cc1nc(SCC(=O)c2ccc(F)cc2)c([N+](=O)[O-])[nH]1	4	0.7	28	0.7	34
COc1ccc(OC)c(NC(=O)C23CCC(C)(C(=O)C2)C3(C)C)c1 (stereo not drawn)	6	0.7	28	2.3*	-130
CCCn1nnnc1SCC(=O)NCc1ccc(OC)cc1	22	0.8	20	1.1	-14
Cc1cccc(Nc2nc(N)nc(CN3CCN(c4ccc(F)cc4)CC3)n2)c1	4	0.4	55*	0.4	59*
COc1ccc(S(=O)(=O)N(CC(=O)Nc2ccc(S(=O)(=O)N3CCOCC3)cc2)c2ccccc2)cc1	3	x	x	x	x
O=C(Nc1c(Cl)cc(Cl)cc1C(=O)NCC1CCCO1)c1ccco1 (stereo not drawn)	4	1	2	0.8	16
COc1ccc(OC)c(NC(=O)C2CC(=O)n3ncnc3N2)c1 (stereo not drawn)	5	0.8	19	1	2
COc1ccc(S(=O)(=O)N(C)CC(=O)N2CCOCC2)cc1	5	0.9	5	1.6	-60
CCNc1nc(CC)nc2c1oc1ccccc12	5	x	x	x	x
CCOC(=O)c1oc2ccccc2c1N	18	0.1	87*	0.8	19
Cc1ccc(C2(C)NC(=O)N(CC(=O)NC(=O)NCCC(C)C)C2=O)cc1 (stereo not drawn)	0	0.8	25	0.8	20
COc1cc(NC2c3ncccc3C(=O)N2Cc2ccco2)cc(OC)c1 (stereo not drawn)	8	0.7	30	0.9	11
Cc1sc2ncn(CC(=O)OC(C)C(=O)NC(C)(C)C)c(=O)c2c1C (stereo not drawn)	8	0.3	67*	0.7	27
SMILES	Measles CPE	CYP2C19 activ	CYP2C19 inh	CYP2C9 activ	CYP2C9 inhib
Fc1ccc(Nc2nc(N3CCOCC3)c3ccccc3n2)cc1	x	0.2	76*	0.3	74*
CCOc1ncccc1C(=O)OCC(=O)N1CC(=O)Nc2ccccc21	9	1.1	-11	1.3	-32
O=C(O)Cc1cc(C(=O)Nc2ccc(Br)cc2)sc1-c1ccccc1	21	x	x	x	x
C/C(=N\NC(=O)c1ccco1)c1ccc(NC(=O)c2cccs2)cc1	6	x	x	x	x
Cc1ccc2nc(-c3ccc(NC(=O)COC(=O)c4ccc(=O)[nH]c4)cc3)sc2c1	11	x	x	x	x
CCOC(=O)c1cnc2ccc(OCC)cc2c1N1CCN(c2ccccc2)CC1	20	0.8	21	0.3	69*
S=C(NCc1cccs1)Nc1cccc(Cl)c1	8	0.4	62*	0.9	6
CN(C)c1ccc(-n2cc3c(=O)n(C)c(=O)n(C)c3c2)cc1	6	0.5	46	0.2	76*
CC(=O)NC1=NC(=O)/C(=C/N2CCOCC2)S1	4	1	1	1.1	-8
CCC(C)NC(=O)CSc1ccc(Cl)cc1 (stereo not drawn)	6	x	x	x	x
Cc1ccc2c(c1)C(N1CCCC1=O)CC(c1ccco1)N2 (stereo not drawn)	15	0.2	78*	0.7	29
